Assay outcomes from PubChem.
Compounds with a hit are over-represented: about 2.3% of the library has one in this group of screens.
Marburg entry inh: inhibitors of Marburg virus binding or cell entry; Marburg virus pseudotyped entry inhibition, cell reporter; Potency, µM (titrated, usually from 37.8 µM), actives largely listed as inhibitors; actives 1.8% (n = 300,000); AID 540276; calls by dose curve; tested in HEK293 cells
LASV entry inh: Lassa virus entry inhibition; Lassa virus pseudotype entry inhibition, cell reporter; Potency, µM (top dose mostly 37.9 µM), hits mostly inhibitors; actives 1.2% (n = 300,000); calls by dose curve; tested in HEK293 cells; also: nearly all actives have a fitted effect of over 50% in size
AMA1 RON2 block: AMA1-RON2 (P. falciparum) interaction inhibition; actives 0.2% (n = 360,000); AID 720542; AlphaScreen AMA1-biotinylated RON2 peptide binding; Potency, µM (highest dose often 58.2 µM), hits mostly inhibitors; also: nearly all actives have a fitted effect of over 45% in size
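AMA1 (3D7) with his tag at 25 nM final met compounds first, then biotinylated RON2 peptide at 25 nM; detection used donor plus acceptor beads, 10 µg/mL apiece, read by AlphaScreen after 30 min at room temperature.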
AmpC detergent: blocks E. coli AmpC beta-lactamase in detergent assay; P00811; AmpC hydrolysis of nitrocefin, absorbance 480 nm, 0.01% Triton; actives 0.041% (n = 370,000); AID 485294; Potency, µM (top dose mostly 114 µM), actives largely listed as inhibitors; also: nearly all actives have a fitted effect of over 25% in size
Target sequence (P00811 whole entry, looked up): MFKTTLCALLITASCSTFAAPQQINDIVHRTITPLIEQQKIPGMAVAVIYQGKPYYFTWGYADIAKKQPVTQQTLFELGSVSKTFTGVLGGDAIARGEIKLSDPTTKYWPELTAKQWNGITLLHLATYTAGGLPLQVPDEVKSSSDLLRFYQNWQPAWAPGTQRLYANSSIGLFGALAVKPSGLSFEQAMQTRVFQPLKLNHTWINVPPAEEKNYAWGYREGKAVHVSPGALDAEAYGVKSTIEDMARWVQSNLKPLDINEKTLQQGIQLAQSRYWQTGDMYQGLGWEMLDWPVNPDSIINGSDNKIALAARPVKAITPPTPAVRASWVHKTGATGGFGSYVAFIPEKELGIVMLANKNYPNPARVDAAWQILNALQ
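20 mM phosphate pH 7.0 + 0.01% (detergent screen) or 0.0001% Triton X-100; 5.3 nM AmpC reagent; cpd preinc 15 min RT; nitrocefin (800 uM stock) to start; A480 q20 s × 4 min; Activity was normalised to no-enzyme and no-compound control wells.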
AmpC inh no detg: AmpC beta-lactamase inhibition without detergent; AmpC nitrocefin hydrolysis, absorbance 480 nm, 0.0001% Triton; P00811; actives 0.52% (n = 330,000); Potency, µM (highest dose often 57.1 µM), actives largely listed as inhibitors; also: nearly all actives have a fitted effect of over 20% in size
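AmpC (5.3 nM in the dispensed reagent) in 20 mM phosphate pH 7.0 with 0.01% (detergent screen) or 0.0001% Triton X-100 was preincubated with compounds for 15 min at room temperature. Nitrocefin was then added from an 800 uM solution, and hydrolysis was followed at 480 nm.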
Large screens that a line does not name were inactive; ! = not confirmed by another sample. Unless noted, calls follow the shape of the dose curve; as a rule, active = well fitted curve in the direction sought with a large enough effect; inconclusive = small, poorly fitted or top-dose-only effect, or another doubt; inactive = no such curve, though single readings can be large; an effect the other way counts as inactive or inconclusive.

COc1ccc(C(=O)C2CCCN(Cc3ccc4nonc4c3)C2)cc1F (stereo not given)	LASV entry inh inconclusive
NC(Cc1ccc(N(CCCl)CCCl)cc1)C(=O)O (stereo not given)	Marburg entry inh 5.8µM, LASV entry inh 2.9µM (no result: AMA1 RON2 block, AmpC detergent, AmpC inh no detg)
CCOC(=O)C1(C(=O)OCC)CC1c1ccccc1 (stereo not given)	AmpC inh no detg 4.5µM
O=C(/C=C\Nc1ccccc1Br)c1ccc2c(c1)OCO2	Marburg entry inh 5.6µM, AMA1 RON2 block inconclusive (no result: LASV entry inh)
COC(=O)c1ccc(OC)c(CSc2nnc(COc3cccc(C)c3)o2)c1	Marburg entry inh 16µM
COc1cccc(C(=O)OCC(=O)NC23CC4CC(CC(C4)C2)C3)c1	none (no result: AmpC detergent)
CCCCC(=O)NC(c1ccc(Cl)cc1)c1ccc2cccnc2c1O (stereo not given)	Marburg entry inh 3.98µM, LASV entry inh inconclusive (no result: AmpC detergent, AmpC inh no detg)
Cc1ccc(C(=O)NC(NC(=S)Nc2ccc(S(N)(=O)=O)cc2)C(Cl)(Cl)Cl)cc1 (stereo not given)	AmpC detergent inconclusive
CC1=NN(c2ccccc2)C(=O)/C1=C/c1ccc[nH]1	Marburg entry inh inconclusive, LASV entry inh inconclusive, AMA1 RON2 block 12.6µM
CCc1ccc(-n2c(=O)c3sc4ccccc4c3n(Cc3cccc(F)c3)c2=O)cc1	none (no result: AMA1 RON2 block, AmpC inh no detg)
Cc1cc(OCCCSc2nc(-c3ccc(C(C)(C)C)cc3)nc3cc(=O)[nH]n23)ccc1Cl	none (no result: Marburg entry inh, AMA1 RON2 block, AmpC inh no detg)
Cc1ccc(Cn2ccc(NC(=O)CCSc3nc(-c4ccco4)cc(C(F)(F)F)n3)n2)cc1	Marburg entry inh inconclusive, LASV entry inh inconclusive
Cc1sc(NC(=O)/C=C/c2ccc(C(C)C)cc2)c(C#N)c1C	Marburg entry inh inconclusive, LASV entry inh inconclusive
CCc1nnc(NC(=O)c2nc(SCc3ccc(F)cc3)ncc2Cl)s1	none (no result: AMA1 RON2 block, AmpC inh no detg)
Cc1cc2c(cc1S(=O)(=O)Nc1cccc(Cl)c1C)OCCN2C	none (no result: Marburg entry inh, AMA1 RON2 block, AmpC inh no detg)
Cc1ccc(C(=O)NNC(=O)CCCN2C(=O)/C(=C/c3ccccc3Cl)SC2=S)cc1	Marburg entry inh 11µM, LASV entry inh inconclusive, AmpC inh no detg 32µM
CCc1ccc(S(=O)(=O)N2CCN(c3ccc(Cl)c(Cl)c3)CC2)cc1	LASV entry inh inconclusive (no result: AMA1 RON2 block, AmpC inh no detg)
CCn1c2ccccc2c2cc(CN3CCN(Cc4ccc(Cl)cc4)CC3)ccc21	LASV entry inh inconclusive (no result: Marburg entry inh, AMA1 RON2 block, AmpC inh no detg)
O=C(COC(=O)/C=C/C(=O)OCC(=O)NC12CC3CC(CC(C3)C1)C2)NC12CC3CC(CC(C3)C1)C2	Marburg entry inh 8.9µM
Cc1ccc(Nc2c3c(nc4nncn24)CCC3)c(C)c1	none (no result: AMA1 RON2 block, AmpC inh no detg)
CCC(C)(C)n1nnnc1C(c1cccs1)N1CC=C(c2ccc(F)cc2)CC1 (stereo not given)	Marburg entry inh 14.6µM, LASV entry inh inconclusive
O=C(O)CCC(=O)c1cccc2ccccc12	Marburg entry inh inconclusive, LASV entry inh inconclusive
CN(C)CC[C@@H](c1ccc(Cl)cc1)c1ccccn1	Marburg entry inh 5.6µM! (no result: AmpC detergent, AmpC inh no detg)
O=C(O)c1ccccc1-c1c2ccc(=O)cc-2oc2cc(O)ccc12	Marburg entry inh 35µM, LASV entry inh 28µM (no result: AMA1 RON2 block, AmpC detergent, AmpC inh no detg)
Cc1cc(N=Nc2ccc(C)c(N=Nc3cc(C)c(N)cc3N)c2)c(N)cc1N	AMA1 RON2 block 22.4µM (no result: Marburg entry inh, LASV entry inh)
c1coc(-c2ccnc3ncnn23)c1	none
C/C(CCN1CCCc2nc(C)c(C)cc21)=N\O[C@H](C)c1cn([C@@H]2COC[C@H]2O)nn1	none (no result: LASV entry inh, AMA1 RON2 block, AmpC detergent, AmpC inh no detg)
Cc1ccc(CNC(=O)CSc2ncc(S(=O)(=O)c3ccc(C)c(Cl)c3)c(=O)[nH]2)cc1	none (no result: Marburg entry inh, AMA1 RON2 block, AmpC inh no detg)
CCN(CC)CCCCCCCCOC(=O)c1cc(OC)c(OC)c(OC)c1	Marburg entry inh 23µM, LASV entry inh inconclusive
Cc1cc(C)c(S(=O)(=O)Nc2ccc3c(c2)CCC3)c(C)c1	Marburg entry inh 7.31µM, LASV entry inh inconclusive
Nc1nccc(-c2cc(-c3ccc(Cl)cc3Cl)no2)n1	Marburg entry inh 14µM, LASV entry inh inconclusive
CC(C)Oc1cccc(C(=O)Nc2ccc(Br)cc2F)c1	Marburg entry inh inconclusive, LASV entry inh 2µM
CC(C)NC[C@H](O)COc1cccc2ccccc12	Marburg entry inh 15µM (no result: AmpC detergent, AmpC inh no detg)
CCc1ccc(NC(=O)c2cc3c(COC(C)=O)cnc(C)c3oc2=O)cc1	none (no result: Marburg entry inh, AMA1 RON2 block, AmpC inh no detg)
